Measurements from PubChem BioAssay (Tox21).
Active and inactive are the calls of the source. Calls follow the shape of the full dose curve.

What follows are compounds tested against Gonadotropin-releasing hormone receptor (Homo sapiens) (UniProt P30968) (assay: Human gonadotropin-releasing hormone receptor (GnRHR) small molecule agonists, calcium flux assay in GnRHR-HEK293 cells (AID 1920063; also: nearly all actives have a fitted effect of over 35% in size)). Settings: calcium flux fluorescence, agonist mode; series mostly up to 57.6 µM; activity change: at the top concentration.
Sequence of Gonadotropin-releasing hormone receptor (Homo sapiens) (P30968 whole entry, looked up): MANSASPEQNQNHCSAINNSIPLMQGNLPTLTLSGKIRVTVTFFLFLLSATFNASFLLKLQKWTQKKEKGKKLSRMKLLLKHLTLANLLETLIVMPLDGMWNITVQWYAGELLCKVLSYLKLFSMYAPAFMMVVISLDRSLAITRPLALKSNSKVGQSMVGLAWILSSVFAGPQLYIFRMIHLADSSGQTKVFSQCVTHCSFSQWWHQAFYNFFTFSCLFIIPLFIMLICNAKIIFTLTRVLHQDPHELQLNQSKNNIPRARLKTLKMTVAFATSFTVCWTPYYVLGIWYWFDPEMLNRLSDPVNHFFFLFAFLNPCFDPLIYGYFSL
Description: National Center for Advancing Translational Sciences [NCATS]
Division of Preclinical Innovation [DPI]
U.S. Environmental Protection Agency [EPA]
National Institutes of Environmental Health Sciences [NIEHS]
National Toxicology Program [NTP]
U.S. Food and Drug Administration [FDA]
Gonadotropin-releasing hormone receptor (GnRHR) is a G-protein-coupled receptor (GPCR) and acts (through phospholipase C) to increase intracellular inositol trisphosphate and then release intracellular calcium stores. Cell-based GnRHR-Hek293 calcium influx assay is using HEK293 cells that have been genetically engineered to express the human GnRHR, which activity can be measured by calcium signaling. A compound/drug can activate (agonist) GnRHR that can be monitored by levels of intracellular calcium.
GnRHR-HEK293 cells developed by Codex Corp contain human GnRHR reporter gene, which was stably integrated into HEK 293 cells. The compound activation can be detected by fluorescence intensity via calcium flux assay. This cell line has been used to screen the Tox21 10K compound library to identify GnRHR agonists.
GnRHR-Hek293 cells were dispensed at 1500cells/4uL/well in 1536-well black wall/clear bottom plates using a multidrop dispenser. After the assay plates were incubated at a 37 C/5% CO2 incubator for 18 hours, 4 uL of Calcium Dye Solution was added to each well. The plates were incubated at 37 C for 1 hour. For agonist mode, 23 nL of compounds dissolved in DMSO, positive controls or DMSO only was transferred to the assay plate by a pin tool station. The fluorescence intensity in the plates was measured using FDSS 7000EX kinetic plate reader with a filter set of Ex/Em=480/540 for 3 min at 1 sec intervals. Each test compound was measured at 15 concentrations and in triplicates.
% is scaled to controls: 0 for no effect and ±100 for the full control effect.

Row | SMILES | activity change | Potency
1 | CC(C)(C(=O)O)c1ccc(C(O)CCCN2CCC(C(O)(c3ccccc3)c3ccccc3)CC2)cc1 (stereo not given) | -1.04% [at 26.4 µM, hits give high values] (inactive) | –
2 | C=C[Si](OCC)(OCC)OCC | -0.785% (inactive) | –
3 | Nc1cc(Cl)c([N+](=O)[O-])cc1O | -0.911% (inactive) | –
4 | CCCCCCCCCCCCSC#N | -0.356% (inactive) | –
5 | N[C@@H]1CONC1=O | -0.0298% [at 26.4 µM, hits give high values] (inactive) | –
6 | C[C@@H]1C[C@H]2[C@@H]3C[C@H](F)C4=CC(=O)C=C[C@]4(C)[C@@]3(F)[C@@H](O)C[C@]2(C)[C@@]1(O)C(=O)CO | 0.0847% [at 26.4 µM, hits give high values] (inactive) | –
7 | CC(C(=O)O)c1ccc(C(=O)c2cccs2)cc1 (stereo not given) | 0.242% [at 26.4 µM, hits give high values] (inactive) | –
8 | OCCN1CCN(CCCN2c3ccccc3Sc3ccc(C(F)(F)F)cc32)CC1 | 11.8% [at 26.4 µM, hits give high values] (inactive) | –
9 | C=CCOC(=O)COCCC(C)C | 2.5% (inactive) | –
10 | CO[C@H]1C=CO[C@@]2(C)Oc3c(C)c(O)c4c(O)c(c5c(c4c3C2=O)=NC2(CCN(CC(C)C)CC2)N=5)NC(=O)/C(C)=C\C=C/[C@H](C)[C@H](O)[C@@H](C)[C@@H](O)[C@@H](C)[C@H](OC(C)=O)[C@@H]1C | 3.55% (inactive) | –
11 | CC(C)(COC(=O)c1ccccc1)COC(=O)c1ccccc1 | -0.445% (inactive) | –
12 | Cc1ccc(C(=O)C(C)CN2CCCCC2)cc1 (stereo not given) | 0.416% [at 26.4 µM, hits give high values] (inactive) | –
13 | COC(=O)C1=C(C)NC(C)=C(C(=O)OCCCN2CCC(c3ccccc3)(c3ccccc3)CC2)C1c1cccc([N+](=O)[O-])c1 (stereo not given) | -0.0546% [at 26.4 µM, hits give high values] (inactive) | –
14 | CC(=O)NNC(C)=O | 3.14% (inactive) | –
15 | O=[N+]([O-])c1ccc(Cl)cc1Cl | 0.219% (inactive) | –
16 | CC(C)(N)C#N | -1.29% (inactive) | –
17 | CCCCNCC | 4.19% (inactive) | –
18 | Cc1c(Cl)c(=O)oc2cc(O)ccc12 | -0.486% (inactive) | –
19 | Cc1ccc(O)c(O)c1 | -0.364% (inactive) | –
20 | CCCCCC(C)OC(=O)COc1ccc(Cl)c2cccnc12 (stereo not given) | 2.46% (inactive) | –

Row | SMILES | activity change | Potency
21 | COc1cc(Cc2cnc(N)nc2N)cc(OC)c1OC | – | inactive
22 | CC(C)COC(=O)C(C)C | -0.445% (inactive) | –
23 | COc1cc([C@@H]2c3cc4c(cc3[C@@H](O[C@@H]3O[C@@H]5CO[C@@H](C)O[C@H]5[C@H](O)[C@H]3O)[C@H]3COC(=O)[C@H]23)OCO4)cc(OC)c1O | -0.119% (inactive) | –
24 | Clc1cccc(-c2cc(Cl)cc(Cl)c2)c1 | 0% (inactive) | –
25 | CC1=C(/C=C/C(C)=C/C=C/C(C)=C\C=O)C(C)(C)CCC1 | 0.721% (inactive) | –
26 | C[C@@H]1C[C@H]2[C@@H]3CCC4=CC(=O)C=C[C@]4(C)[C@@]3(F)[C@@H](O)C[C@]2(C)[C@@]1(O)C(=O)COC(=O)c1ccncc1 | 0.633% [at 26.4 µM, hits give high values] (inactive) | –
27 | Sc1nc2ccccc2s1 | 0.0323% (inactive) | –
28 | O=C(NCc1ncc(C(F)(F)F)cc1Cl)c1c(Cl)cccc1Cl | -0.782% (inactive) | –
29 | CCCc1ccc(OCC(=O)N2CCN(C(=O)COc3ccc(CCC)cc3OC)CC2)c(OC)c1 | -1.84% [at 26.4 µM, hits give high values] (inactive) | –
30 | CCCCCCCCCCC1CO1 (stereo not given) | 1.85% (inactive) | –
31 | CO[C@]1(NC(=O)CSC(F)F)C(=O)N2C(C(=O)O)=C(CSc3nnnn3CCO)CO[C@H]21 | 0.188% [at 26.4 µM, hits give high values] (inactive) | –
32 | CN(C)c1ccc(N=Nc2ccccc2C(=O)O)cc1 | 1.08% (inactive) | –
33 | CC1=CCC(C(C)C)C=C1 (stereo not given) | 1.75% (inactive) | –
34 | O=S1(=O)CCCC1 | -1.57% (inactive) | –
35 | O=C1CCC(=O)N1Cl | 0.576% (inactive) | –
36 | COc1cc(NC(C)CCCN)c2ncccc2c1 (stereo not given) | -1.48% [at 26.4 µM, hits give high values] (inactive) | –
37 | CC(=O)OC(C)OC(C)=O | -0.308% (inactive) | –
38 | CO/N=C(/C(=O)N[C@@H]1C(=O)N2C(C(=O)O)=C(Cn3nnc(C)n3)CS[C@H]12)c1csc(N)n1 | -0.0821% [at 26.4 µM, hits give high values] (inactive) | –
39 | Cc1cccc(N(C)C(=S)Oc2ccc3c(c2)C2CCC3C2)c1 (stereo not given) | -0.129% [at 26.4 µM, hits give high values] (inactive) | –
40 | COc1ccc(CCN(C)CCCC(C#N)(c2ccc(OC)c(OC)c2)C(C)C)cc1OC (stereo not given) | – | inactive
